In PubChem BioAssay (NCI):
Compounds without any hit were thinned out: in the full panel of roughly 79,000, 15% have a hit. Values without a mark were called inactive. Calls of active or inactive are those of the source. Rule as the data show it: active = growth inhibition above about 70%; inactive = the rest.

Experiments:
[1] = NCI Yeast Anticancer Drug Screen. Data for the rad50 strain (AID 155);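 also: 0% = growth of vehicle-only cultures of the same strain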; details: S. cerevisiae rad50 strain growth inhibition, stronger effect = higher value
Method in brief: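 Relative growth inhibition (compound vs vehicle) was measured in yeast with a defined repair-gene alteration.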

[2] = NCI Yeast Anticancer Drug Screen. Data for the mec2-1 strain (AID 157); details: S. cerevisiae mec2-1 strain, stronger effect = higher value
Method in brief: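 mec2-1 yeast strain, carrying an alteration in DNA damage repair or cell cycle control, was exposed to compounds; growth inhibition was measured relative to vehicle-treated controls.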

[3] = NCI Yeast Anticancer Drug Screen. Data for the sgs1 mgt1 strain (AID 161);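 also: 0% = growth of cultures given vehicle only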; details: S. cerevisiae sgs1 mgt1 strain, stronger effect = higher value
Method in brief: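 This yeast growth screen uses a strain with defined DNA-repair lesions; compound-treated growth is compared with vehicle-treated growth.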

[4] = NCI Yeast Anticancer Drug Screen. Data for the cln2 rad14 strain (AID 165);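 also: 0% = growth equal to vehicle treated cultures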; details: S. cerevisiae cln2 rad14 strain, stronger effect = higher value
Method in brief: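 Yeast carrying cln2 and rad14 alterations (cell cycle control and DNA damage repair) were exposed to compounds. Growth inhibition was measured against vehicle-treated controls.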

[5] = NCI Yeast Anticancer Drug Screen. Data for the bub3 strain (AID 167); details: S. cerevisiae bub3 mutant strain, stronger effect = higher value
Method in brief: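 Screening used yeast with an engineered genetic alteration affecting cell cycle control. Compound-exposed cultures were compared with vehicle cultures, and reduced growth was taken as inhibition.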

[6] = NCI Yeast Anticancer Drug Screen. Data for the mlh1 rad18 strain (AID 175); details: S. cerevisiae mlh1 rad18 strain growth inhibition, stronger effect = higher value
Method in brief: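 Growth inhibition of the yeast strain was measured after compound exposure and expressed relative to vehicle-treated controls. The strain carries defined defects in DNA damage repair.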

[7] = at 5.0 µM (retest, dose inferred, filed as 0.5)
[8] = at 50.0 µM (retest, dose inferred, filed as 5.0)

Structure (SMILES): CC(C)=CCc1c(O)cc(O)c2c1OC(c1ccc(O)cc1)C(O)C2=O (stereo not given)
- growth inhibition [1, 7]: -9%
- growth inhibition [1, 8]: 98% (active)
- growth inhibition ([1]; at 50.0 µM): 93.2% (active)
- growth inhibition [2, 7]: 1%
- growth inhibition [2, 8]: 99% (active)
- growth inhibition ([2]; at 50.0 µM): 94% (active)
- growth inhibition [3, 7]: -4%
- growth inhibition [3, 8]: 99% (active)
- growth inhibition ([3]; at 50.0 µM): 93.8% (active)
- growth inhibition [4, 7]: 20%
- growth inhibition [4, 8]: 99% (active)
- growth inhibition ([4]; at 50.0 µM): 91.5% (active)
- growth inhibition [5, 7]: 5%
- growth inhibition [5, 8]: 99% (active)
- growth inhibition ([5]; at 50.0 µM): 92% (active)
- growth inhibition [6, 7]: -2%
- growth inhibition [6, 8]: 99% (active)
- growth inhibition ([6]; at 50.0 µM): 92.5% (active)

Structure (SMILES): Nc1ccccc1C(=O)/C=C/c1ccccc1
- growth inhibition [1, 7]: 19%
- growth inhibition [1, 8]: 73% (active)
- growth inhibition ([1]; at 50.0 µM): 98.8% (active)
- growth inhibition [2, 7]: 4%
- growth inhibition [2, 8]: 57%
- growth inhibition ([2]; at 50.0 µM): 99% (active)
- growth inhibition [3, 7]: -2%
- growth inhibition [3, 8]: 70% (active)
- growth inhibition ([3]; at 50.0 µM): 94.6% (active)
- growth inhibition [4, 7]: -23%
- growth inhibition [4, 8]: 27%
- growth inhibition ([4]; at 50.0 µM): 80.1% (active)
- growth inhibition [5, 7]: 11%
- growth inhibition [5, 8]: 73% (active)
- growth inhibition ([5]; at 50.0 µM): 99.2% (active)
- growth inhibition [6, 7]: 21%
- growth inhibition [6, 8]: 84% (active)
- growth inhibition ([6]; at 50.0 µM): 96.8% (active)

Structure (SMILES): C=CCOc1ccccc1C(=O)OC
- growth inhibition [1, 7]: 3%
- growth inhibition [1, 8]: 0%
- growth inhibition ([1]; at 50.0 µM): -4.6%
- growth inhibition [2, 7]: 6%
- growth inhibition [2, 8]: -4%
- growth inhibition ([2]; at 50.0 µM): 7.9%
- growth inhibition [3, 7]: -1%
- growth inhibition [3, 8]: -5%
- growth inhibition ([3]; at 50.0 µM): 7.2%
- growth inhibition [4, 7]: 5%
- growth inhibition [4, 8]: -4%
- growth inhibition ([4]; at 50.0 µM): 30.9%
- growth inhibition [5, 7]: -3%
- growth inhibition [5, 8]: -10%
- growth inhibition ([5]; at 50.0 µM): -2.45%
- growth inhibition [6, 7]: 3%
- growth inhibition [6, 8]: -1%
- growth inhibition ([6]; at 50.0 µM): 0.3%

Structure (SMILES): O=C(OCCCC(C(=O)c1ccccc1)=P(c1ccccc1)(c1ccccc1)c1ccccc1)c1ccccc1
- growth inhibition [1, 7]: 35%
- growth inhibition [1, 8]: 99% (active)
- growth inhibition ([1]; at 50.0 µM): 84.8% (active)
- growth inhibition [2, 7]: 36%
- growth inhibition [2, 8]: 99% (active)
- growth inhibition ([2]; at 50.0 µM): 36.8%
- growth inhibition [3, 7]: 33%
- growth inhibition [3, 8]: 99% (active)
- growth inhibition ([3]; at 50.0 µM): 61.5%
- growth inhibition [4, 7]: 6%
- growth inhibition [4, 8]: 98% (active)
- growth inhibition ([4]; at 50.0 µM): 9.75%
- growth inhibition [5, 7]: 14%
- growth inhibition [5, 8]: 99% (active)
- growth inhibition ([5]; at 50.0 µM): 23.4%
- growth inhibition [6, 7]: 50%
- growth inhibition [6, 8]: 99% (active)
- growth inhibition ([6]; at 50.0 µM): 54.8%

Structure (SMILES): CCc1nc2c(O)ccc(O)c2nc1C
- growth inhibition [1, 7]: -137%
- growth inhibition [1, 8]: 33%
- growth inhibition ([1]; at 50.0 µM): 72.3% (active)
- growth inhibition [2, 7]: -43%
- growth inhibition [2, 8]: -11%
- growth inhibition ([2]; at 50.0 µM): 62.9%
- growth inhibition [3, 7]: -50%
- growth inhibition [3, 8]: 37%
- growth inhibition ([3]; at 50.0 µM): 65%
- growth inhibition [4, 7]: -55%
- growth inhibition [4, 8]: -10%
- growth inhibition ([4]; at 50.0 µM): 59.4%
- growth inhibition [5, 7]: -63%
- growth inhibition [5, 8]: 17%
- growth inhibition ([5]; at 50.0 µM): 84.2% (active)
- growth inhibition [6, 7]: -107%
- growth inhibition [6, 8]: 2%
- growth inhibition ([6]; at 50.0 µM): 90.3% (active)

Structure (SMILES): O=C(C(=O)n1ncc(Cl)c(Cl)c1=O)n1ncc(Cl)c(Cl)c1=O
- growth inhibition [1, 7]: 5%
- growth inhibition [1, 8]: 7%
- growth inhibition ([1]; at 50.0 µM): 18.6%
- growth inhibition [2, 7]: -5%
- growth inhibition [2, 8]: 10%
- growth inhibition ([2]; at 50.0 µM): 70.9% (active)
- growth inhibition [3, 7]: 5%
- growth inhibition [3, 8]: 8%
- growth inhibition ([3]; at 50.0 µM): 44.9%
- growth inhibition [4, 7]: -6%
- growth inhibition [4, 8]: -15%
- growth inhibition ([4]; at 50.0 µM): 13.8%
- growth inhibition [5, 7]: -2%
- growth inhibition [5, 8]: -1%
- growth inhibition ([5]; at 50.0 µM): 36.9%
- growth inhibition [6, 7]: 0%
- growth inhibition [6, 8]: 3%
- growth inhibition ([6]; at 50.0 µM): 65.9%

Structure (SMILES): CNC(=S)N/N=C(\C=N\NC(=S)NC)c1ccccc1
- growth inhibition [1, 7]: 7%
- growth inhibition [1, 8]: 32%
- growth inhibition ([1]; at 50.0 µM): 74.7% (active)
- growth inhibition [2, 7]: -14%
- growth inhibition [2, 8]: 35%
- growth inhibition ([2]; at 50.0 µM): 37%
- growth inhibition [3, 7]: 3%
- growth inhibition [3, 8]: 37%
- growth inhibition ([3]; at 50.0 µM): 82.4% (active)
- growth inhibition [4, 7]: 9%
- growth inhibition [4, 8]: 30%
- growth inhibition ([4]; at 50.0 µM): 37.8%
- growth inhibition [5, 7]: -1%
- growth inhibition [5, 8]: 25%
- growth inhibition ([5]; at 50.0 µM): 59.5%
- growth inhibition [6, 7]: 0%
- growth inhibition [6, 8]: 44%
- growth inhibition ([6]; at 50.0 µM): 66.8%

Structure (SMILES): COc1ccc2c(Cc3ccc(O)cc3)cncc2c1O
- growth inhibition [1, 7]: -1%
- growth inhibition [1, 8]: 6%
- growth inhibition ([1]; at 50.0 µM): 8.65%
- growth inhibition [2, 7]: -8%
- growth inhibition [2, 8]: 26%
- growth inhibition ([2]; at 50.0 µM): 51.5%
- growth inhibition [3, 7]: -3%
- growth inhibition [3, 8]: 16%
- growth inhibition ([3]; at 50.0 µM): -7.15%
- growth inhibition [4, 7]: 5%
- growth inhibition [4, 8]: 4%
- growth inhibition ([4]; at 50.0 µM): 91.8% (active)
- growth inhibition [5, 7]: -5%
- growth inhibition [5, 8]: -4%
- growth inhibition ([5]; at 50.0 µM): 71.5% (active)
- growth inhibition [6, 7]: 6%
- growth inhibition [6, 8]: 27%
- growth inhibition ([6]; at 50.0 µM): 97.6% (active)

Structure (SMILES): Cc1ccc(C(=O)C(CCC#N)(CCC#N)CCC#N)cc1
- growth inhibition [1, 7]: -8%
- growth inhibition [1, 8]: -5%
- growth inhibition ([1]; at 50.0 µM): -13.7%
- growth inhibition [2, 7]: -8%
- growth inhibition [2, 8]: -17%
- growth inhibition ([2]; at 50.0 µM): -0.25%
- growth inhibition [3, 7]: -1%
- growth inhibition [3, 8]: -11%
- growth inhibition ([3]; at 50.0 µM): 8.85%
- growth inhibition [4, 7]: -15%
- growth inhibition [4, 8]: -3%
- growth inhibition ([4]; at 50.0 µM): -6.25%
- growth inhibition [5, 7]: 12%
- growth inhibition [5, 8]: 15%
- growth inhibition ([5]; at 50.0 µM): 1.1%
- growth inhibition [6, 7]: 4%
- growth inhibition [6, 8]: -6%
- growth inhibition ([6]; at 50.0 µM): 4.3%

Structure (SMILES): CCN(CC)C(=O)CCCCC(=O)OC(C)C
- growth inhibition [1, 7]: 0%
- growth inhibition [1, 8]: -12%
- growth inhibition ([1]; at 50.0 µM): -2.2%
- growth inhibition [2, 7]: -2%
- growth inhibition [2, 8]: -2%
- growth inhibition ([2]; at 50.0 µM): -1.1%
- growth inhibition [3, 7]: -6%
- growth inhibition [3, 8]: -12%
- growth inhibition ([3]; at 50.0 µM): -24%
- growth inhibition [4, 7]: -7%
- growth inhibition [4, 8]: -1%
- growth inhibition ([4]; at 50.0 µM): 86.2% (active)
- growth inhibition [5, 7]: -3%
- growth inhibition [5, 8]: -10%
- growth inhibition ([5]; at 50.0 µM): -7.2%
- growth inhibition [6, 7]: -1%
- growth inhibition [6, 8]: -11%
- growth inhibition ([6]; at 50.0 µM): 21.9%
